Rows were chosen to be rich in hits. Some 11% of all compounds tested hit in one or more screens of this group.
Pf growth 96h – P. falciparum growth inhibition at 96 hour, primary screen for plastid delayed-death inhibitors; 320,000 tested, 6.9% active; P. falciparum luciferase reporter growth, 96 h; Potency, µM (titrated, usually from 28.7 µM), without a hit: at the highest dose activity change, negative = inhibition, actives largely listed as inhibitors; further: on the % scale 0 is the no-effect control and ±100 the full control effect
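Parasite growth measured via integrated firefly luciferase reporter in P. falciparum. Infected erythrocytes at 2% hematocrit, 0.05% parasitemia final were treated 96 hours at 37 C under 5% CO2, and luminescence was read.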
Pf growth 48h – inhibits P. falciparum growth in the first generation, 48 h; P. falciparum luciferase growth in erythrocytes, 48 h; Potency, µM (highest dose often 28.7 µM), without a hit: top-dose activity change, negative = inhibition, most hits filed as inhibitors; 310,000 tested, 5.9% active; further: on the % scale 0 is the no-effect control and ±100 the full control effect
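Growth was read as firefly luciferase luminescence after a 48 h, 37 C, 5% CO2 exposure of compounds to reporter-bearing P. falciparum cultures (0.1% parasitemia, 2% hematocrit final) in Albumax-supplemented RPMI 1640.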
NS1 inh – blocks influenza NS1 protein function; Potency, µM (doses to about 46.1 µM), inactives show top-dose activity, positive = more growth; 270,000 tested, 0.4% active; AID 2326; calls by dose curve; further: actives are rising curves; nearly all actives have a fitted effect of over 50% in size
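Growth recovery, yeast-based: influenza A NS1 expressed in S. cerevisiae causes slow growth, and suppressors are detected by OD600. The parent strain without NS1 is used as positive control.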
Vaccinia mCherry – inhibitors of vaccinia virus infection (mCherry reporter signal). 310,000 tested, 0.63% active. Potency, µM (doses to about 36.5 µM), without a hit: at the highest dose activity change, negative = inhibition, usual class: inhibitors. Vaccinia virus mCherry reporter infection, fluorescence; calls by dose curve; tested in A549 cells; further: on the % scale 0 is the no-effect control and ±100 the full control effect; nearly all actives have a fitted effect of over 35% in size
VACV Venus inh – inhibitors of vaccinia virus (Venus reporter); 330,000 tested, 0.46% active; Vaccinia virus Venus reporter expression, fluorescence; Potency, µM (doses to about 36.5 µM), inactives show at the highest dose activity change, negative = inhibition, actives largely listed as inhibitors; calls by dose curve; tested in A549 cells; further: on the % scale 0 is the no-effect control and ±100 the full control effect; nearly all actives have a fitted effect of over 30% in size
HCV inh – HCV inhibition; Huh7.5.1 HCVcc-Cre infection, luciferase reporter, 44 h; Potency, µM (series often up to 41.8 µM), inactives show at the top dose activity change, negative = inhibition, hits mostly inhibitors; 340,000 tested, 3.4% active; further: on the % scale 0 is the no-effect control and ±100 the full control effect
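Cells seeded at 1,000/well and cultured 4 h, then compounds added followed by HCVcc-Cre virus (~0.5 moi). After 44 h further culture, luciferase substrate was added, plates held 15 min at room temperature, and luminescence read for 15 sec.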
* = called active by the depositor; i = inactive; ? = inconclusive; . = no result given; [ ] = dose if it differs, or a comment. Unless noted, the call rests on the fitted dose curve; in most records, active means well fitted inhibition curve with a large enough effect; inconclusive means small, poorly fitted or top-dose-only effect, or another doubt; inactive means no such curve, though single readings can be large or run the other way. Potency means the concentration at half of the fitted maximal effect.

SMILES	Pf growth 96h	Pf growth 48h	NS1 inh	Vaccinia mCherry	VACV Venus inh	HCV inh
O=C(CSc1nc2ccccc2n1Cc1ccccc1Cl)N/N=C/c1ccccc1C(=O)O	5.22µM*	?	?	.	.	12.6%
Cc1ccc(C)c(S(=O)(=O)N2CCN(C(=O)Cc3sc(C)nc3-c3ccc(F)cc3)CC2)c1	.	.	.	-2.5%	-27.8%	?
N#Cc1c(C(F)(F)F)cc(=O)n2c1[nH]c1ccccc12	0.4%	2.4%	-73.6%	10µM*	?	?
CC(C)OC(=O)CSc1nnc(CNc2nc(-c3ccccc3)cs2)n1C	87.7%	2.33µM*	-0.9%	.	-20.9%	27.6%
Cc1cccc(OCC(O)Cn2c(N3CCCCC3)nc3c2c(=O)n(C)c(=O)n3C)c1 (configuration not stated)	?	?	-2.1%	.	.	-9.8%
Cc1ccc(S(=O)(=O)N2CCN(C(=O)c3cc(-c4ccc(Br)cc4)n[nH]3)CC2)c(C)c1	.	.	.	-20.1%	-12.9%	.
c1ccc(-c2ncc(CSc3nncn3-c3ccccc3)s2)cc1	?	.	-57.7%	.	?	-13.4%
CC1(C)N=C(N)N=C(N)N1c1cccc(OCc2cccc([N+](=O)[O-])c2)c1	.	.	-7.9%	.	.	.
O=P(NCc1ccccc1)(OCc1ccccc1)OCc1ccccc1	.	.	.	i	-5.1%	-25.2%
O=C(NCc1ccco1)C(c1cccnc1)N(C(=O)Cn1nnc2ccccc21)c1ccccc1 (configuration not stated)	?	.	-11.8%	.	-14.3%	7.3%
COc1ccc(-c2c(C#N)c(N)nc3sc(C(=O)c4ccccc4)c(N)c23)cc1	-9.8%	9.28µM*	7.0%	-6.7%	1.6%	?
COc1cc(/C=N\NC(=O)c2ccc(Cn3nc([N+](=O)[O-])c(Cl)c3C)o2)ccc1O	?	.	16.4%	.	17.8µM*	-23.6%
Fc1cccc(F)c1/C=N/Nc1ccccn1	326.7%	170.3%	.	.	.	-5.3%
Cc1ccc(N(CC(=O)N/N=C/c2ccc(OC3CSC3)cc2)S(=O)(=O)c2ccccc2)cc1	-1.0%	?	13.1%	-11.4%	-25.0%	?
COc1cc(OC)cc(C(=O)Nc2nc(CC(=O)NCc3ccccc3OC)cs2)c1	?	?	.	-22.8%	-27.8%	?
COc1cc(CNC(=O)c2cccc(COc3ccc(Cl)cc3)c2)cc(OC)c1	-24.2%	201.8%	15.7%	?	-29.3%	7.94µM*
CC1CCCCN1Cc1c(O)ccc2c(=O)c(-c3ccccc3)coc12 (configuration not stated)	36.6%	6.8%[0.00184 µM]	2.1%	-11.3%	-6.4%	?
CC1C/C(=C/c2ccccn2)C(=O)/C(=C/c2ccccn2)C1 (configuration not stated)	?	2.62µM*	.	?	?	2.24µM*
COc1ccc(NC(=O)c2oc3ccccc3c2NC(=O)C2CCCO2)cc1OC (configuration not stated)	42.7%	?	.	-28.5%	-18.2%	?
CCCCCC[N+](C)(C)CC/C=C1/c2ccccc2Sc2ccc(Cl)cc21	2.08µM*	?	-1.0%	.	.	-9.5%
O=C(N/C(=C\c1ccccc1)C(=O)N1CCOCC1)c1cccc(Br)c1	7.38µM*	?	21.6%	-3.2%	-15.5%	?
CC(=O)OC1CCC2(C)C(COc3ccc4ccc(=O)oc4c3)C(C)(O)CCC2C1(C)C (configuration not stated)	9.28µM*	?	-6.5%	-9.9%[1.46 µM]	-25.6%	?
COc1cc2c3nnc(-c4ccc(F)cc4)c-3cn(Cc3cccc(C)c3)c2cc1OC	0.465µM*	0.586µM*	23.3%	-19.9%	?	7.1%
COc1cc([N+](=O)[O-])cc(/C=N\NC(=O)C2COc3ccccc3O2)c1O (configuration not stated)	-3.7%	?	-2.8%	.	.	16.9%
O=C(COc1ccccc1)Nc1nnc(-c2ccccc2Cl)o1	.	.	.	-15.8%	-26.3%	10.8%
SMILES	Pf growth 96h	Pf growth 48h	NS1 inh	Vaccinia mCherry	VACV Venus inh	HCV inh
Oc1ccc(COC2CCN(Cc3ccccc3)C2)c2cccnc12 (configuration not stated)	11.7µM*	8.28µM*	.	.	.	.
Cc1ccc(CC(=S)N2CCOCC2)cc1	13.1µM*	12.8%	.	-0.4%	0.7%	15.2%
CCOC(=O)N1CCN(Cc2nc3cc(NC(=O)c4cccs4)ccc3n2CC)CC1	112.6%	2.94µM*	-12.1%	.	.	?
COc1ccccc1C(=O)N/C(=C/c1ccc(Br)cc1)C(=O)N1CCOCC1	.	.	.	-4.0%	-8.7%	.
CCN(CC)C(=O)[C@H]1CC(CC(=O)NCc2cccc(C(F)(F)F)c2)C(=O)N2CCc3c([nH]c4ccccc34)[C@]12C (some centres not stated)	.	.	.	-13.0%	-22.1%	12.6µM*
COc1ccc(NC(=O)c2nnn(CC(=O)Nc3ccccc3OC)c2N)c(OC)c1	14.9%	31.4%	7.8%	.	.	5.5%
Cc1ccc(C)c(NC(=S)NCc2ccc3[nH]c4c(c3c2)CCCC4)c1	13.1µM*	13.1µM*	15.7%	-22.0%	-13.3%	?
Cc1cc(C)n(-c2nnc(C)n2/N=C/c2ccc(O)cc2)n1	30.7%	35.2%	7.4%	-9.6%	3.9%	21.4%
CCC(C)(O)c1[nH]c2ccc(C#N)cc2c1C (configuration not stated)	-41.9%	55.6%	-12.6%	i	-23.7%	?
COc1cc(OC)c(NS(=O)(=O)c2ccc3c(c2)NC(=O)CO3)cc1Cl	10.4µM*	3.6%	18.7%	-5.7%[7.34 µM]	-4.5%[7.34 µM]	-27.0%
C/C(=N\NC(=O)c1ccccc1)c1ccc2c(c1)OCO2	-16.8%	.	-9.3%	.	.	-19.5%
c1cncc(-c2nc(NCC3COc4ccccc4O3)c3ccccc3n2)c1 (configuration not stated)	8.28µM*	.	-34.7%	?	11.2µM*	11.2µM*
Cc1cccc(C)c1NC(=O)CSc1nnc(Cn2nnc(-c3ccccc3)n2)n1-c1ccccc1	-16.7%	9.28µM*	-52.7%	.	.	?
COc1ccc(NC(=O)C(Cl)=C(Cl)Cl)cn1	?	?	.	-15.1%	-3.3%	10µM*
CCCS(=O)(=O)c1nc(S(=O)(=O)c2ccc(C)cc2)c(N2CCN(CC)CC2)s1	2.7%	-18.4%	-2.9%	.	.	16.3%
O=C(CCS(=O)(=O)c1cccc2nsnc12)NCc1ccccc1Cl	9.28µM*	7.5%	-1.0%	-24.8%	-22.4%	5.7%
O=C1NC(=Nc2ccccc2Cl)SC1(CO)CO	13.1µM*	-2.6%	-14.6%	.	.	9.8%
COc1cccc(NC(=O)C(NC2CCCC2)c2ccccc2)c1 (configuration not stated)	?	?	-1.1%	-3.9%	3.3%	-26.3%
CC1CCC(C(C)C)C(OC(=O)Cn2c(-c3ccc(Br)cc3)[n+](C)c3ccccc32)C1 (configuration not stated)	?	1.65µM*	-1.7%	11.2µM*	12.6µM*	?
O=C(NNc1c(Cl)cc(Cl)cc1Cl)c1cccc([N+](=O)[O-])c1	?	-21.3%	-21.0%	-28.3%	-7.2%	10µM*
Nc1c(Cl)cc(-c2csc(NC(CO)c3nc4ccccc4n3CCOCCO)n2)cc1Cl (configuration not stated)	.	.	.	?	-21.5%	-11.2%[8.37 µM]

Screening results deposited in PubChem by National Center for Advancing Translational Sciences (NCATS).
